Measurements: PubChem BioAssay (NCI)
The panel holds about 83,000 compounds, 20% with a hit somewhere; the sample as a whole holds those more often.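 Each cell line was grown in a 96-well plate and treated with one concentration of compound for 48 hours. Values below 10 were considered active.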 Unmarked numbers belong to inactive results. Active and inactive are the calls of the source.

Columns and labels:
Assay in all cases: NCI-60 one-dose screen, 48 h (100 = growth as untreated, 0 = no growth, -100 = all killed)
Conditions in all cases: 10 µM unless noted
NCI-H23 lung = test system: NCI-H23 lung
NCI-H226 lung = test system: NCI-H226 lung
NCI-H322M lung = test system: NCI-H322M lung
HOP-62 NSCLC = test system: HOP-62 NSCLC
NCI-H460 lung = test system: NCI-H460 lung
HOP-92 NSCLC = test system: HOP-92 NSCLC
NCI-H522 lung = test system: NCI-H522 lung
A549/ATCC NSCLC = test system: A549/ATCC NSCLC
786-0 renal = test system: 786-0 renal
COLO 205 colon = test system: COLO 205 colon

Row | Structure (SMILES) | growth (NCI-H23 lung) | growth (NCI-H226 lung) | growth (NCI-H322M lung) | growth (HOP-62 NSCLC) | growth (NCI-H460 lung) | growth (HOP-92 NSCLC) | growth (NCI-H522 lung) | growth (A549/ATCC NSCLC) | growth (786-0 renal) | growth (COLO 205 colon)
1 | Cn1cc(-c2csc(-c3cn(C)c4ccc(Br)cc34)n2)c2cnccc21 | -28.7% (active) | 102% | -32.6% (active) | -79% (active) | -76.4% (active) | -90.9% (active) | -67.5% (active) | -75.1% (active) | -92.4% (active) | -77.8% (active)
2 | COc1cccc(/C=C/C(=O)c2cc3c(N)c(C(=O)Nc4ccccc4C)sc3nc2C)c1 | 70.4% | 69.2% | 80.5% | 67.7% | 32.2% | 74.1% | -7.9% (active) | 62.9% | 9.79% (active) | 92.2%
3 | O=C(O)CCCc1cnc2c3sccc3nc(SCc3c(Cl)cccc3Cl)n12 | 62.2% | 83.1% | 55.3% | 33.9% | 22.2% | 58.7% | -12.5% (active) | 59.5% | 38.5% | 28.3%
4 | N#Cc1c(N2CCOCC2)nc(=S)[nH]c1-c1ccccc1 | 87.6% | 72.5% | 76.4% | 51.3% | 68.9% | -7.41% (active) | 59.6% | 85.6% | 82.9% | 77.3%
5 | COc1ccc(-c2cc(C(=O)N3N=C(c4ccc(N)cc4)CC3c3ccccc3)c3ccccc3n2)cc1 (stereo not given) | 56.7% | 77.3% | 47.1% | 30.6% | 18.2% | 34.5% | 23.7% | 39.4% | 37.3% | 10.8%
6 | COc1cccc(/C=C2\COc3ccc(O)cc3C2=O)c1 | 93.7% | 105% | 106% | 95% | 99.6% | 91.9% | 56.1% | 87.4% | 78.3% | 97.9%
7 | O=C1Nc2ccccc2/C1=C/c1cn(C[C@@H](O)Cn2c3ccccc3c(=O)c3ccccc32)c2ccccc12 | 84.1% | 63.1% | 75.9% | 62.2% | 74.3% | 52.9% | 55.5% | 71.6% | 86.4% | 84.1%
8 | CC/C(Cc1ccccc1)=C(\c1ccc(OCCN2CCCCCC2)cc1)c1ccc(OC(=O)NCc2ccccc2)cc1 | 74.9% | 90% | 96.6% | 82.8% | 5.51% (active) | 56% | 84.7% | 64.4% | 58.4% | -24.2% (active)
9 | O=C(N/N=C/c1ccc(O)cc1O)c1ccc(Nc2ccnc(C(F)(F)F)c2)cc1 | 52.4% | 16.8% | -3.47% (active) | 31.1% | 24.6% | 40.9% | 44.2% | 80.6% | 33.7% | 9.64% (active)
10 | Cc1ccc(-c2nc(C(Cl)Cl)nc3cc(C)nn23)cc1 | -18.4% (active) | 70.2% | -24.9% (active) | 7.49% (active) | -64.8% (active) | 35% | 4.52% (active) | -4.14% (active) | 81.8% | -36.6% (active)
11 | CCCCCSB(SCCCCC)c1ccccc1 | 99.9% | 102% | 103% | 90% | 112% | 105% | 88.3% | 92.4% | 103% | 106%
12 | COc1ccc(Cc2nnc(Nc3nc4ccccc4s3)s2)cc1 | 93% | 98.3% | 89.1% | 108% | 102% | 85% | 100% | 99.4% | 98.1% | 111%
13 | N#CC(C#N)N=Nc1ccc(Cl)cc1Cl | 86.2% | 97.7% | 107% | 80.7% | 105% | -26.5% (active) | 39.3% | 105% | 91.2% | 67.2%
14 | C[C@@H](CO)[C@@H]1CC[C@]2(C(=O)N3CCN(C)CC3)CC[C@]3(C)[C@H](CC[C@@H]4[C@@]5(C)CC[C@H](O)C(C)(C)[C@@H]5CC[C@]43C)[C@@H]12 | 78.5% | 81.4% | 99.7% | 116% | 49.4% | 47.7% | 74.1% | 88.6% | 74% | 90.2%
15 | Cc1cc(N2CCN(C)CC2)nc(NCc2cc(Nc3ccnc4cc(Cl)ccc34)ccc2F)n1 | 25.4% | 40.1% | 8.43% (active) | -14.2% (active) | -54.3% (active) | 5.13% (active) | -8.53% (active) | -17% (active) | -26.9% (active) | -61.6% (active)
16 | CC(C)(CO)N(CCO)CCO | 97.3% | 94% | 95.4% | 110% | 110% | 78.9% | 95.9% | 114% | 102% | 123%
17 | Cn1ncc2ccc(-c3nc(-c4ccccc4)[nH]c3-c3n[nH]c(=O)n3C3CC3)cc21 | 93.7% | 97.7% | 111% | 95.1% | 99.4% | 61.3% | 81.5% | 93.7% | 88.8% | 109%
18 | COc1cc(Nc2c3ccc(Cl)cc3nc3ccc(OC)cc23)c2ncccc2c1 | 50% | 62.1% | 47.9% | 50.1% | 21% | -0.879% (active) | 49.7% | 34.3% | 60.4% | 59.6%
19 | CCN1C(=O)N(CC)C2C1NN=c1s/c(=C\c3cc4ccccc4[nH]3)c(=O)n12 (stereo not given) | 34.8% | 38.6% | 50.6% | 16.5% | 0.818% (active) | -5.71% (active) | -12.2% (active) | 0.183% (active) | 28.9% | -32.5% (active)
20 | COc1cc(/C=N/Nc2ccccc2F)cc(OC)c1OC | 101% | 95.6% | 91.3% | 94.4% | 101% | 99.1% | 68.7% | 95.5% | 90.4% | 109%
21 | CCOC(=O)c1c(C)nc2c(c1N)CC(=O)N2Cc1cc(OC)c(OC)c(OC)c1 | 39.7% | 70.5% | 81.3% | 32.5% | 17.6% | 62.6% | 33.2% | 40.7% | 66.2% | 20.4%
22 | O=[N+]([O-])/C(=C\c1ccco1)c1ccccc1Cl | 92.3% | 90.3% | 80.2% | 76.2% | 68.1% | 33.2% | 23.2% | 62.3% | 9.35% (active) | 82.8%
23 | C#CC#CC#CC#CC#CC#CC#CC#CC[C@H]1OC[C@H](COC(=O)O[C@@H](C(=O)O[C@H]2C[C@@]3(O)[C@@H](OC(=O)c4ccccc4)[C@@H]4[C@]5(OC(C)=O)CO[C@@H]5C[C@H](O)[C@@]4(C)C(=O)[C@H](OC(C)=O)C(=C2C)C3(C)C)[C@@H](NC(=O)c2ccccc2)c2ccccc2)O1 | 45.8% | 54.5% | 53.6% | 68.9% | 18.8% | 57.7% | 63.5% | 49.6% | 83.5% | 19.3%
24 | COP(=O)(OC)c1nnn(-c2cccc([N+](=O)[O-])c2)c1C | 107% | 120% | 114% | 110% | 104% | 119% | 90.3% | 111% | 103% | 122%
25 | COc1cc(/C=C/c2cc(/C=C/c3ccc(O)c(OC)c3)n(C(=O)Nc3ccc(F)cc3)n2)ccc1O | 10.7% | 15.9% | 27.3% | 30.2% | 8.35% (active) | -3.45% (active) | -6.04% (active) | 12% | -6.9% (active) | 8.73% (active)
26 | CN1CCN(CCCOc2ccc3ncnc(Nc4ccc(Oc5cccc(F)c5)c(Cl)c4)c3c2)CC1 | 50.8% | 88.4% | 22.1% | 48.7% | -62.8% (active) | 31.4% | 22% | 21.1% | -3.9% (active) | -37% (active)
